Hits are enriched below; roughly 3.1% of the tested compounds scored in any of these assays.
Casp6 inh: caspase-6 (human) enzyme inhibition; P55212; purified caspase-6, Z-VEID-R110 cleavage fluorescence; inhibition, % at 12.5 µM; hit rate 0.53% among 350,000; AID 686996;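 active means mean inhibition across replicates at least about 35%, with every replicate also reaching that limit, limit read from the data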
Target sequence (P55212 24-179 limits assumed): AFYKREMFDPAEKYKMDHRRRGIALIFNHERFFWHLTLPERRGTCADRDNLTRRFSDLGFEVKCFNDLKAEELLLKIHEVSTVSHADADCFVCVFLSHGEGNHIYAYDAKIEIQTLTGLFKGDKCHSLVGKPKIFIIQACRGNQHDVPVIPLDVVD
Target sequence (P55212 194-293 limits assumed): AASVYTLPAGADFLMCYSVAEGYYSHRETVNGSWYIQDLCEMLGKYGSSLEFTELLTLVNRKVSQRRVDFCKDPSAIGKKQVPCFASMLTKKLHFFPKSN
SIRT5 inh: blocks human SIRT5 desuccinylation of peptide; inhibition, % at 15 µM; Purified SirT5, succinyl-peptide AMC, trypsin-coupled fluorescence; hit rate 1.1% among 330,000; in the data active means inhibition above about 15%
ERAP1 inh: inhibitors of human ERAP1 aminopeptidase. hit rate 0.15% among 340,000. recombinant ERAP1, Leu-AMC fluorescence, 60 min. inhibition, % at 10.7 µM;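 active means mean replicate inhibition of at least 30%, or all replicates individually reaching that 30% level; inactive means mean below 30% and not every replicate reaching it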
FGF22 binding: binders of recombinant human FGF22 by thermal shift | Q9HCT0 | SYPRO orange fluorescence; percent of sucrose octasulfate shift, DMSO zero | activity (Tm shift, normalised), % at 9.99 µM | hit rate 1.5% among 340,000 | AID 651658;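 active means mean Tm shift, scaled 0 neutral to 100 positive control, at about 1.3% or above, every replicate too, limit read from the data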
Target sequence (Q9HCT0 whole entry, looked up): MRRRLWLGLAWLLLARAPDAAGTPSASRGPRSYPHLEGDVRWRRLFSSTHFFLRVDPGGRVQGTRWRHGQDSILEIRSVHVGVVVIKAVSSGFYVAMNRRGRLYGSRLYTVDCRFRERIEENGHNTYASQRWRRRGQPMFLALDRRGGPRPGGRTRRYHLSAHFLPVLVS
Of the large screens only hits and unclear results are named; the others gave an inactive call; ! = a repeat was not active.

S=C(Nc1ccccc1)N(Cc1ccccc1)Cc1ccncc1	none
Cc1ccc(S(=O)(=O)N(C)C[C@@H]2OCCCC[C@@H](C)Oc3ccc(NC(=O)Nc4ccc5c(c4)OCO5)cc3C(=O)N([C@H](C)CO)C[C@@H]2C)cc1	none
COc1cc(CN2[C@@H]3CNC[C@H]2C3c2ccc(-c3ccc(C)cc3)cc2)cc(OC)c1 (stereo not given in full)	none (no result: Casp6 inh, SIRT5 inh, ERAP1 inh)
O=C1CN(C(=O)COc2cccc(F)c2)c2ccccc2N1	SIRT5 inh 18
O=C(CC(CC(=O)c1ccccc1)c1ccccn1)c1ccccc1	FGF22 binding 44 (no result: SIRT5 inh)
Cc1noc(C)c1NC(=O)N(C)C[C@H]1OCc2cn(nn2)CCCC(=O)N([C@@H](C)CO)C[C@@H]1C	SIRT5 inh 15.7!
COc1ccc(NC(=O)N[C@@H]2CC[C@H](CC(=O)NC3CCCCC3)O[C@@H]2CO)cc1	none
O=C(CC1CC1)N[C@H]1CC[C@@H](CCNS(=O)(=O)c2ccc(F)cc2)O[C@H]1CO	none
COc1ccc(-c2n(CC(=O)OC3CC(C)CCC3C(C)C)c3ccccc3[n+]2C)cc1 (stereo not given)	FGF22 binding 44
Cc1ccc(N(C(=O)c2csnn2)C(C(=O)NC(C)(C)C)c2ccccn2)cc1 (stereo not given)	none
Cc1ccc(C)c2sc(NC(=O)CN3C(=O)CCC3=O)nc12	FGF22 binding 43.2
CCCC(=O)Nc1ccc2c(c1)OC[C@H](C)N(C(=O)C1CCCC1)C[C@H](C)[C@@H](OC)CN(C)C2=O	none
O=C(N/N=C/c1cc2c(cc1Br)OCO2)c1cccnc1	FGF22 binding 43.4
O=C(OCC(=O)N1CCN(C(=O)c2ccco2)CC1)c1ccccc1	none
Cc1cccc(S(=O)(=O)N2C[C@@H]3[C@H](c4ccccc42)[C@H](CO)N3CC2CCCC2)c1	none
CS(=O)(=O)c1ccc(Nc2nc(C(N)COCc3ccccc3)cs2)cc1 (stereo not given)	Casp6 inh 46 (no result: SIRT5 inh)
C[C@H]1CN([C@@H](C)CO)C(=O)c2cccc(NC(=O)Nc3ccc(F)cc3)c2O[C@@H]1CN(C)C	none
O=C(C[C@@H]1CC[C@@H]2[C@H](COC[C@H](O)CN2C(=O)c2cccnc2)O1)NCc1ccccc1	none
Cc1cc(C)c(C(=O)OCC(=O)NC(=O)c2ccccc2)c(C)c1	none
CC(C)N(C(=S)NC1CC2CCC1C2)c1ccccc1 (stereo not given)	FGF22 binding 44
C[C@@H]1CCCCO[C@@H](CN(C)S(=O)(=O)c2cccs2)[C@@H](C)CN([C@H](C)CO)C(=O)c2cc(NC(=O)Nc3ccccc3)ccc2O1	none
Cc1ccc(C(=O)NNC(=O)C2CSC3(C)CCC(=O)N23)cc1 (stereo not given)	none
C[C@@H]1CN([C@H](C)CO)C(=O)c2cccc(NC(=O)C3CCOCC3)c2O[C@@H]1CN(C)S(=O)(=O)c1cccs1	none
CO[C@@H]1CN(C)C(=O)c2ccc(NC(=O)CC(F)(F)F)cc2OC[C@H](C)N(C(C)=O)C[C@@H]1C	none (no result: SIRT5 inh)
COc1cccc(-c2ccc3n(c2=O)C[C@@H]2[C@@H](CO)[C@H](C(=O)N(C)C)[C@H]3N2CC2CC2)c1	none
CO/N=C/C(C#N)=C/c1cc(C(=O)c2ccc(F)cc2)cn1C	FGF22 binding 43
CC(C)c1cn(CC[C@H]2CC[C@@H](NC(=O)C3CC3)[C@@H](CO)O2)nn1	none
O=C(NCC(c1ccco1)N1CCc2ccccc21)c1cccc([N+](=O)[O-])c1 (stereo not given)	Casp6 inh 63
COc1ccc(NC(=O)NCc2ccco2)cc1OC	FGF22 binding 44
C=C(C)C(=O)N1CC2(CC(c3cccc(NC(=O)c4ccccc4)c3)=NO2)C[C@@H]1C(N)=O (stereo not given in full)	FGF22 binding 44
C[C@@H]1CN([C@H](C)CO)C(=O)c2cc(NS(=O)(=O)c3cccs3)ccc2O[C@@H](C)CCCCO[C@@H]1CN(C)Cc1ccc(C(F)(F)F)cc1	SIRT5 inh 19.2
CCCCOC(=O)c1sc2nc(N3CCOCC3)c3c(c2c1N)CC(C)(C)OC3	SIRT5 inh 24 (no result: ERAP1 inh)
C[C@@H]1CCCCO[C@H](CN(C)Cc2ccc(C(F)(F)F)cc2)[C@@H](C)CN([C@@H](C)CO)C(=O)c2cc(NS(=O)(=O)c3cccs3)ccc2O1	SIRT5 inh 16.5
CC(C)CC#Cc1ccc2c(c1)O[C@@H](CN(C)Cc1ccccc1F)[C@@H](C)CN([C@H](C)CO)S2(=O)=O	none
CCOC(=O)c1c(-c2ccc(C)cc2)csc1NC(=O)CCN1CC(C)OC(C)C1 (stereo not given)	SIRT5 inh 20
O=C(Nc1cccc(Cl)c1)N[C@@H]1CC[C@@H](CCNC(=O)C2CCCC2)O[C@@H]1CO	none
COc1ccccc1-c1ccc2c(c1)O[C@@H](CN(C)S(=O)(=O)c1ccccc1)[C@@H](C)CN([C@H](C)CO)S2(=O)=O	none
Clc1ccc(-c2noc(CN(Cc3ccccn3)CC3CCCO3)n2)cc1 (stereo not given)	FGF22 binding 43
COCCNC(=O)/C(C#N)=C/c1ccc2c(c1)OCO2	FGF22 binding 43.6
O=C1CN(C(=O)/C=C/c2ccc(Cl)cc2)c2ccccc2N1	none
CN(C)CCNC(=O)c1cccc(S(=O)(=O)Nc2ccccc2F)c1	Casp6 inh 49, SIRT5 inh 30
CN(C)C(=O)c1ccc(-c2ccc([C@@H]3[C@@H](CO)N4CCCCN(S(C)(=O)=O)C[C@@H]34)cc2)cc1	none
O=C(O)COc1ccc(NC(=O)c2cccs2)cc1	none
O=C(NCCCn1ccnc1)/C(=C/c1ccco1)NC(=O)c1cccs1	FGF22 binding 1.4
Oc1cc(Nc2ccncc2)cc2cccnc12	none (no result: SIRT5 inh)
COc1ccc(-n2c(NNC(C)=O)nc3sc4c(c3c2=O)CCCC4)cc1	Casp6 inh 69
C=C(C)C(=O)N1CC2(CC(c3cccc(NC(=O)/C(C)=C\C)c3)=NO2)C[C@H]1C(N)=O (stereo not given in full)	none (no result: Casp6 inh, SIRT5 inh)
CC(=O)c1cccc(OCC(=O)N(C)CC(=O)NCc2ccco2)c1	Casp6 inh 49
CC(=O)c1c(O)cc(C)n(-c2ccc(F)cc2)c1=O	FGF22 binding 44
C[C@H]1CN([C@@H](C)CO)S(=O)(=O)c2ccc(/C=C/c3ccccc3)cc2O[C@@H]1CN(C)C(=O)c1ccc2c(c1)OCO2	FGF22 binding 1.9
C[C@H]1CN([C@@H](C)CO)C(=O)c2cc(-c3cncnc3)cnc2O[C@H]1CN(C)Cc1ccc(F)cc1	none
Cc1ccc(S(=O)(=O)Nc2ccc3c(c2)C(=O)N([C@H](C)CO)C[C@@H](C)[C@H](CN(C)Cc2ccncc2)OCCCC[C@H](C)O3)cc1	none (no result: SIRT5 inh)
C[C@@H]1CN([C@H](C)CO)C(=O)Cc2cc(NC(=O)CCCCCC(=O)Nc3ccccc3N)ccc2O[C@H]1CN(C)Cc1ccc(Oc2ccccc2)cc1	SIRT5 inh 15
COc1cccc(-c2ccc([C@H]3[C@@H](C#N)N(C(=O)c4ccccn4)[C@H]3CO)cc2)c1	none
C[C@H](CO)N1C[C@H](C)[C@H](CN(C)C(=O)Nc2ccccc2)OCCCC[C@H](C)Oc2ccc(NC(=O)C3CCCCC3)cc2C1=O	none
C/C=C/C(=O)OCC(=O)Nc1ccc(C)c(S(=O)(=O)N(C)C)c1	FGF22 binding 44
CN(C)C(=O)C[C@H]1CC[C@H]2[C@@H](COC[C@@H](O)CN2CC2CCCCC2)O1	none
C[C@H]1CCCCO[C@@H](CN(C)Cc2ccc(C(=O)O)cc2)[C@@H](C)CN([C@@H](C)CO)C(=O)c2cc(NC(=O)CCC(F)(F)F)ccc2O1	none
COc1ccc(NC(=O)Nc2ccc3c(c2)C(=O)N([C@@H](C)CO)C[C@@H](C)[C@@H](CN(C)S(C)(=O)=O)OCCCC[C@@H](C)O3)cc1	none
C[C@@H]1CCCCO[C@H](CN(C)S(=O)(=O)c2ccc(Cl)cc2)[C@H](C)CN([C@H](C)CO)C(=O)c2cc(NS(=O)(=O)c3ccc(F)cc3)ccc2O1	SIRT5 inh 20
O=S(=O)(c1cccs1)N1CCCCN2[C@H](CO)[C@H](c3ccc(C4=CCCCC4)cc3)[C@H]2C1	SIRT5 inh 19.9
